The values below come from PubChem BioAssay AID504832 (National Center for Advancing Translational Sciences (NCATS), 2011).

Structures are written as SMILES. Several values for one entry are separate records, joined by “and”; a condition that tells them apart may be missing. Identical values can stand only once. The campaign covered roughly 310,000 compounds. About 18,000 (5.8%) were called active. Entries that show only a call come without a potency. Roughly 22% stayed inconclusive and do not appear here. Calls follow the shape of the dose curve; as a rule, active = well fitted inhibition curve with a large enough effect; inconclusive = small, poorly fitted or top-dose-only effect, or another doubt; inactive = no such curve, though single readings can be large or run the other way. The sample as a whole holds a higher share of actives than the screen did.
Potency is read from the fitted curve at half-maximal effect.

This assay is described as follows: Primary qHTS for delayed death inhibitors of the malarial parasite plastid, 48 hour incubation. The conditions noted are these: P. falciparum luciferase growth in erythrocytes; series mostly up to 28.7 µM. A digest of the protocol: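 Firefly luciferase activity from engineered P. falciparum reports growth; inhibitors lower the luminescent signal. Cultures contained 2% hematocrit erythrocytes at 0.1% final parasitemia.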
`Cc1[nH]n(C)c(=O)c1C(=O)c1c(-c2c(Cl)cccc2Cl)noc1C`: the Potency entry was “inactive”.
On to `O=C(NCCc1ccc(F)cc1)c1n[nH]c2ccccc12`, for which the Potency result is “inactive”.
On the same count and under the same terms, under `CSc1nc(N)c(C#N)c(-c2ccccc2Cl)c1C#N` stands “inactive”.
For `Cc1nn(Cc2ccccc2)c(C)c1NS(=O)(=O)c1ccccc1`, the Potency entry is “inactive”.
On the same count and under the same terms, under `CCCCN(C(=O)c1nn(C)c(=O)c2ccccc12)c1c(N)n(CCC)c(=O)[nH]c1=O` stands “inactive”.
As for `CC(OC(=O)/C=C/c1ccccc1)C(=O)Nc1ccc(C(N)=O)cc1` (stereo unspecified), the Potency entry was “inactive”.
As to `Cn1c(C(=O)NCCN2CCc3ccccc3C2)cc2c(=O)[nH]c3ccccc3c21`, the Potency was 13.1 µM (active).
Still for that read-out and setting: as for `Cc1cccc(-n2c(C)cc(/C=N/NC(N)=S)c2C)c1`, the entry is “inactive”; as for `COC(=O)c1cccc(N(CC(=O)NCC2CCCO2)C(=O)CCC(=O)Nc2cc(C)on2)c1` (stereo unspecified), “inactive”; as for `CC(c1ccccc1)(c1ccccc1)c1ccncc1`, 16.5 µM (active).
Still for that read-out and setting: as for `CCCOc1cccc(C(=O)NCCCNC(=O)c2cccnc2)c1`, the entry is “inactive”; as for `CC(C)[C@H](NC(=O)N1CCn2c1nc1ccccc12)C(=O)NC1CC1`, “inactive”; as for `O=C(Nc1cccc(Cl)c1)C1CCCN(c2cnccn2)C1` (stereo unspecified), “inactive”.
For `COc1ccc(OC)c(NC(=O)c2ccc3c(c2)C(=O)N(c2ccc(OC(C)=O)cc2)C3=O)c1`, the activity change, negative = inhibition is 0.907% [at 0.00184 µM] (inactive).
Take `CN(CC(=O)Nc1ccccc1Cl)C(=O)c1ccccc1SCC(=O)N1CCCC1`: the Potency entry is “inactive”.
For `CCCCCC(=O)NC(=S)NNC(=O)c1ccc([N+](=O)[O-])cc1`, the Potency entry is “inactive”.
With `Nc1ccccc1SCc1cc([N+](=O)[O-])cc2c1OCOC2`, the Potency result was “inactive”.
Same read-out and setting: under `Clc1ccc(CSc2nnc3c(n2)[nH]c2ccccc23)cc1` stands 5.22 µM (active).
With `COc1cccc(OCc2cc(C(=O)N3CCN(C(=O)c4ccco4)CC3)no2)c1`, the Potency result is “inactive”.
For `CCCCN(CCCC)CCC(O)c1cc2c(Cl)cc(Cl)cc2c2cc(C(F)(F)F)ccc12` (stereo unspecified), the Potency was 3.2 nM (active) and 4.1 nM (active).
On to `CCN(CC)c1ccc(C(=O)NNC(=O)CCc2nc3ccccc3c(=O)[nH]2)cc1`, for which the Potency result is “inactive”.
Regarding `CCN(CC)c1ccc2oc(=O)c(C)nc2c1`, the Potency was 1.47 µM (active).
On to `COc1cccc(/C=C2/SC(=S)N(CC(=O)NC3C=CS(=O)(=O)C3)C2=O)c1` (stereo unspecified), for which the Potency entry is “inactive”.
`O=C(Cn1nc([N+](=O)[O-])nc1Br)NC1CCCCC1`: the Potency was 1.47 µM (active).
Turning to `Cc1nc2c(c(=O)n1Cc1ccco1)c1nc3ccccc3nc1n2Cc1ccccc1`, the Potency was 9.28 µM (active).
Consider `C=CCNC(=O)c1ccccc1SCc1c(C)noc1C`, for which the Potency entry is “inactive”.
Regarding `Cc1cccc(N(C(=O)Cc2cccs2)C(C(=O)NCc2ccco2)c2ccncc2)c1` (stereo unspecified), the Potency result was “inactive”.
The same measure, in the same setting: as for `CC(=O)Nc1ccc(NC(=O)C(C)OC(=O)C2CC(=O)N(CCc3ccccc3)C2)cc1` (stereo unspecified), the entry is “inactive”; as for `CCOC(=O)C1C(c2ccc(O)cc2)NC(=O)NC1(O)C(F)(F)F` (stereo unspecified), “inactive”.
The same measure, in the same setting: under `CCS(=O)(=O)Nc1ccc(C(=O)NCCSc2ccccc2)cc1` stands “inactive”.
Regarding `COc1cccc(N2CCN(c3ccc4nnc(CCC(=O)N5CCN(C)CC5)n4n3)CC2)c1`, the Potency entry is “inactive”.
Same read-out and setting: as for `Oc1ccccc1N1CCN(c2ncnc3sc(-c4ccccc4)cc23)CC1`, the figure is 13.1 µM (active); as for `NS(=O)(=O)c1ccc2nc(NC(=O)CS(=O)(=O)c3ccc(F)cc3)sc2c1`, “inactive”.
With `Oc1c(CN2CCCC2)cc(COCc2ccccc2)c2cccnc12`, the Potency is 0.657 µM (active).
Take `CC(C)c1ccc(OCC(O)CN2CCN(c3ccccn3)CC2)cc1` (stereo unspecified): the Potency entry is “inactive”.
Consider `CC(OC(=O)c1ccc(S(=O)(=O)N2CCOCC2)cc1)c1ccccc1` (stereo unspecified), for which the Potency result was “inactive”.
Regarding `CCOc1ccc2c(c1)c(=O)c(S(=O)(=O)c1ccc(C)cc1)cn2CC`, the Potency entry is “inactive”.
`Cc1cc(C)c2[nH]c(=O)c(C(c3nnnn3Cc3ccc4c(c3)OCO4)N3CCCC3)cc2c1` (stereo unspecified): the Potency was 13.1 µM (active).
Take `CCCCC[C@H]1CN(C2CCCCC2)C(=O)[C@@H]1CC(=O)NCc1ccc(OC)cc1`: the Potency entry is “inactive”.
With `O=C1CC(NNc2ccccc2)C(=O)N1c1cccc(Cl)c1` (stereo unspecified), the Potency entry is “inactive”.
As for `COc1cc(C(C)=O)ccc1OC(C)C(=O)Nc1ccc(S(=O)(=O)N2CCCC2)cc1` (stereo unspecified), the Potency result is “inactive”.
The same measure, in the same setting: under `CN(Cc1ccccc1)C(=O)CSc1nc2ccccc2[nH]1` stands “inactive”; under `COc1ccc(C2=NN(C(=O)CSc3nnnn3C)C(c3ccco3)C2)cc1` (stereo unspecified), “inactive”.
In the case of `Clc1ccc(CN2CCCCCC2)cc1Cl`, the Potency entry is “inactive”.
With `O=C(Cc1c(O)c2ccccc2[nH]c1=O)NCc1ccccc1`, the Potency result is “inactive”.
Turning to `CCOc1ccc(OCC(=O)Nc2c3c(nn2C(C)(C)C)CS(=O)(=O)C3)cc1`, the Potency result is “inactive”.
On the same count and under the same terms, as for `CN(C)S(=O)(=O)c1ccc(N2CCCC2)c(C(=O)Nc2cccc(F)c2)c1`, the entry is “inactive”; as for `CCN(CC)S(=O)(=O)c1ccc(N2CCOCC2)c(NC(=O)C(C)Oc2ccc(F)cc2)c1` (stereo unspecified), 4.65 µM (active); as for `CCc1cccc(NC(=O)COC(=O)c2cc(=O)c3ccccc3o2)c1`, “inactive”.
The same measure, in the same setting: under `CCOC(=O)c1c(NC(=O)C2CCN(S(=O)(=O)c3ccc(Cl)cc3)CC2)sc2c1CCCC2` stands 8.28 µM (active); under `CC(=C1C(=O)c2ccccc2C1=O)N1CCN(c2ccccn2)CC1`, “inactive”; under `CCC(C(=O)NCc1cccnc1)n1nc(C)c2sc3ccccc3c2c1=O` (stereo unspecified), “inactive”.
With `COc1ccccc1OC(C)C(=O)Nc1ccc(S(=O)(=O)Nc2nccs2)cc1` (stereo unspecified), the Potency entry is “inactive”.
For `CCCOc1ccc(C(=O)NCCc2ccccc2)cc1`, the Potency entry is “inactive”.
Regarding `CCOC(=O)C1=C(COC(=O)[C@H](C)NS(=O)(=O)c2ccccc2F)NC(=O)NC1C` (stereo partly specified), the Potency entry was “inactive”.
Consider `CCCCn1c(CCCNC(=O)CC)nc2ccccc21`, for which the Potency entry is “inactive”.
As to `CC1CCCCN1CCCNC(=O)Cn1ncc2c([nH]c3ccccc32)c1=O` (stereo unspecified), the Potency entry was “inactive”.
In the case of `O=C(c1ccc(Cn2cc([N+](=O)[O-])cn2)o1)N1CCCC1`, the Potency entry was “inactive”.
On the same count and under the same terms, under `COC(=O)C1C(=O)NCC1c1ccc(OC)cc1` (stereo unspecified) stands “inactive”; under `CCOc1ccc(N(CC(=O)NCC2CCCO2)S(=O)(=O)c2ccc(C)cc2)cc1` (stereo unspecified), “inactive”; under `COc1ccc(CSc2nc(N3CCOCC3)c3c(c2C#N)CC(C)(C)OC3)cc1`, 11.7 µM (active).
As for `CCCCn1nc(C(=O)Nc2cccc(C(=O)NC3CC3)c2)c2ccccc2c1=O`, the Potency was 11.7 µM (active).
On to `Cc1ccc2nc(N3CCN(C(=O)c4ccco4)CC3)sc2c1`, for which the Potency entry was “inactive”.
Regarding `COc1ccc2c(c1)c1nc3n(c(=O)c1n2CC(=O)Nc1ccccc1)CCS3`, the Potency entry is “inactive”.
Take `Cc1cc(Nc2ccc(Cl)cc2)nc(N2CCOCC2)n1`: the Potency entry is “inactive”.
Take `CC(C)CC(=O)NC(=S)NNC(=O)c1cccc([N+](=O)[O-])c1`: the Potency is 14.7 µM (active).
Still for that read-out and setting: as for `Cc1ccc(CS(=O)Cc2ccc(C(=O)N3CCOCC3)o2)cc1` (stereo unspecified), the entry is “inactive”; as for `CCOC(=O)C1CCN(C(=O)C2CCCN(S(=O)(=O)c3ccc(OC)c(Cl)c3)C2)CC1` (stereo unspecified), “inactive”; as for `Cc1ccc(OCCCC(=O)Nc2ccc(S(=O)(=O)Nc3cc(C)nc(C)n3)cc2)cc1`, “inactive”.
Still for that read-out and setting: as for `O=C(NCCN1CCOCC1)c1ccc(/C=C2\Sc3ccccc3N(Cc3ccc(F)cc3)C2=O)cc1`, the figure is 11.7 µM (active); as for `CCCOc1ccc(N/C=C/C(=O)C(C)(C)C)cc1`, “inactive”.
